Holding throughout (experiment): log2 fold change, soluble protein after heating vs DMSO (PISA); higher = thermal stabilisation; K562 lysate, 10 uM; active = over 0.2 and 3.5 SD of the protein, either way, in both replicates (recomputed)
Compound in experiment [1]: CC1=C(C=C(C=C1)NC(=O)C2=CC(=CC=C2)C(C)(C)C#N)NC3=CC4=C(C=C3)N=CN(C4=O)C
The procedure, abridged: (§1)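 Soluble protein was defined as the supernatant remaining after 21,000xg for 90 min, following pooling of heated aliquots and adjustment to 0.5% NP-40 at 4°C. Before that, crude K562 extract at 1 mg/mL protein in PBS pH 7.4 with 1 mM MgCl2 was treated with 10 μM compound for 30 min and heated for 3 min across 48°C-58°C. Quantification used TMTpro 16plex LC-MS/MS with channel sums equalised, and values are log-two fold changes in thermal stability relative to solvent controls from duplicates.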

Compound in the next experiment: C#Cc1cccc(Nc2ncnc3cc(OCCOC)c(OCCOC)cc23)c1 [erlotinib]
The gist of the method: as §1

Compound in experiment [2]: C1=CC(=CC=C1C2=NC3=C(N2)C=C(C=C3)C(=O)N)OC4=CC=C(C=C4)Cl
The procedure, abridged:
as §1

Compound in experiment [3]: C1=CC2=NC=CN=C2C=C1/C=C/3\C(=O)NC(=O)S3
The gist of the method: as §1

Compound in experiment [4]: C1=CC=C(C=C1)C2=NC(=C(N2)C3=CC=NC=C3)C4=CC(=C(C=C4)Cl)O
The procedure, abridged:
as §1

Compound in a further experiment: C1COCCN1CCN2C3=CC=CC=C3N=C2NC(=O)C4=CC(=CC=C4)[N+](=O)[O-] [IRAK-1-4 Inhibitor I]
The gist of the method: as §1

Compound in another experiment: C=CC(=O)N1CCC[C@@H](n2nc(-c3ccc(Oc4ccccc4)cc3)c3c(N)ncnc32)C1 [ibrutinib]
The procedure, abridged:
as §1

Compound in experiment [5]: CC(=O)c1cnc2ccc(-c3cc(Cl)c(O)c(Cl)c3)nc2c1N[C@H]1CC[C@H](CN(C)C)CC1
The gist of the method: as §1

Compound in a further experiment: CC(C)(C)Cn1c(N)nc2ccc(-c3[nH]c(C(C)(C)C)nc3-c3ccc(F)cc3)nc21 [ralimetinib]
The procedure, abridged: as §1

Compound in experiment [6]: CC(C)(O)CC(=O)NCCn1ccc2ncnc(Nc3ccc(Oc4cccc(C(F)(F)F)c4)c(Cl)c3)c21
The procedure, abridged: as §1

Compound in experiment [7]: CC(C)C1=C2N=C(C=C(N2N=C1)NCC3=CC=CC=C3)NCCCCCCN
The gist of the method: as §1

Compound in experiment [8]: CC1=C(C(CC(=O)N1)C2=CC=C(C=C2)C(F)(F)F)C(=O)NC3=C(C=C4C(=C3)C=NN4)F
The gist of the method: as §1

Compound in experiment [9]: CC1=C(C=C(C=C1)NC(=O)C2=CC(=CC=C2)N(C)C)NC(=O)C3=CC=C(C=C3)O
The procedure, abridged: as §1

Compound in experiment [10]: CC1=CC=C(C=C1)SC2=C3C=C(SC3=CN=C2)C(=O)N
The procedure, abridged:
as §1

Compound in experiment [11]: C1CCN(C1)C(=O)NC2=CC=CC(=C2)NC3=NC=C(C(=N3)NCCC4=CN=CN4)Br
The gist of the method:
as §1

Compound in experiment [12]: C1CN(CCC1(CC2=CC=C(C=C2)Cl)N)C3=NC=NC4=C3C=CN4
The gist of the method: as §1

Compound in experiment [13]: CC1=C(C2=C(C=C1)C(=O)C3=CC=CC=C3N2CCCN)C
The gist of the method:
as §1

Targets with a hit are over-represented here; the source holds about 8,800 in all. About 0.5% of all pairs of compound and target were hits. Values without a mark were called inactive.

Sequence of UniProt Q6WRX3 (Q6WRX3 whole entry, looked up): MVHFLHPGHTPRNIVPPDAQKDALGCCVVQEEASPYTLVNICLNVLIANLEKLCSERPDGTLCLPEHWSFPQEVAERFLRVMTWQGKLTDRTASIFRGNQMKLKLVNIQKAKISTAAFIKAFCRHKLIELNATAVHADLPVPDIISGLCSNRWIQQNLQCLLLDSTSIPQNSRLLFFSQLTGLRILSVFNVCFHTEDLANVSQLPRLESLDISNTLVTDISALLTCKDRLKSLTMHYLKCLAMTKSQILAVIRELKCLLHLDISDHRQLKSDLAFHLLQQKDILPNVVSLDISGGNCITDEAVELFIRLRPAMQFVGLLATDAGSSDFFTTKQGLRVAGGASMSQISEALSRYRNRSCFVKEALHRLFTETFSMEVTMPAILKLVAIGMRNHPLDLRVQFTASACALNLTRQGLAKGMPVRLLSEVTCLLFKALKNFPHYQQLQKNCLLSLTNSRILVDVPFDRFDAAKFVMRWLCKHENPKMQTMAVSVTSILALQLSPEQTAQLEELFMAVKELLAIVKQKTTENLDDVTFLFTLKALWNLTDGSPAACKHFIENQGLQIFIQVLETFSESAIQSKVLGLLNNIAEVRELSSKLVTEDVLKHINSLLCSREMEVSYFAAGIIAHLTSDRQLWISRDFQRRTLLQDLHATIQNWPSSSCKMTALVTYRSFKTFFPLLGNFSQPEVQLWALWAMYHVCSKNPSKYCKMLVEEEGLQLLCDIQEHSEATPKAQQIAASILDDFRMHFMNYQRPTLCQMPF
Sequence of UniProt P46939 (P46939 whole entry, looked up): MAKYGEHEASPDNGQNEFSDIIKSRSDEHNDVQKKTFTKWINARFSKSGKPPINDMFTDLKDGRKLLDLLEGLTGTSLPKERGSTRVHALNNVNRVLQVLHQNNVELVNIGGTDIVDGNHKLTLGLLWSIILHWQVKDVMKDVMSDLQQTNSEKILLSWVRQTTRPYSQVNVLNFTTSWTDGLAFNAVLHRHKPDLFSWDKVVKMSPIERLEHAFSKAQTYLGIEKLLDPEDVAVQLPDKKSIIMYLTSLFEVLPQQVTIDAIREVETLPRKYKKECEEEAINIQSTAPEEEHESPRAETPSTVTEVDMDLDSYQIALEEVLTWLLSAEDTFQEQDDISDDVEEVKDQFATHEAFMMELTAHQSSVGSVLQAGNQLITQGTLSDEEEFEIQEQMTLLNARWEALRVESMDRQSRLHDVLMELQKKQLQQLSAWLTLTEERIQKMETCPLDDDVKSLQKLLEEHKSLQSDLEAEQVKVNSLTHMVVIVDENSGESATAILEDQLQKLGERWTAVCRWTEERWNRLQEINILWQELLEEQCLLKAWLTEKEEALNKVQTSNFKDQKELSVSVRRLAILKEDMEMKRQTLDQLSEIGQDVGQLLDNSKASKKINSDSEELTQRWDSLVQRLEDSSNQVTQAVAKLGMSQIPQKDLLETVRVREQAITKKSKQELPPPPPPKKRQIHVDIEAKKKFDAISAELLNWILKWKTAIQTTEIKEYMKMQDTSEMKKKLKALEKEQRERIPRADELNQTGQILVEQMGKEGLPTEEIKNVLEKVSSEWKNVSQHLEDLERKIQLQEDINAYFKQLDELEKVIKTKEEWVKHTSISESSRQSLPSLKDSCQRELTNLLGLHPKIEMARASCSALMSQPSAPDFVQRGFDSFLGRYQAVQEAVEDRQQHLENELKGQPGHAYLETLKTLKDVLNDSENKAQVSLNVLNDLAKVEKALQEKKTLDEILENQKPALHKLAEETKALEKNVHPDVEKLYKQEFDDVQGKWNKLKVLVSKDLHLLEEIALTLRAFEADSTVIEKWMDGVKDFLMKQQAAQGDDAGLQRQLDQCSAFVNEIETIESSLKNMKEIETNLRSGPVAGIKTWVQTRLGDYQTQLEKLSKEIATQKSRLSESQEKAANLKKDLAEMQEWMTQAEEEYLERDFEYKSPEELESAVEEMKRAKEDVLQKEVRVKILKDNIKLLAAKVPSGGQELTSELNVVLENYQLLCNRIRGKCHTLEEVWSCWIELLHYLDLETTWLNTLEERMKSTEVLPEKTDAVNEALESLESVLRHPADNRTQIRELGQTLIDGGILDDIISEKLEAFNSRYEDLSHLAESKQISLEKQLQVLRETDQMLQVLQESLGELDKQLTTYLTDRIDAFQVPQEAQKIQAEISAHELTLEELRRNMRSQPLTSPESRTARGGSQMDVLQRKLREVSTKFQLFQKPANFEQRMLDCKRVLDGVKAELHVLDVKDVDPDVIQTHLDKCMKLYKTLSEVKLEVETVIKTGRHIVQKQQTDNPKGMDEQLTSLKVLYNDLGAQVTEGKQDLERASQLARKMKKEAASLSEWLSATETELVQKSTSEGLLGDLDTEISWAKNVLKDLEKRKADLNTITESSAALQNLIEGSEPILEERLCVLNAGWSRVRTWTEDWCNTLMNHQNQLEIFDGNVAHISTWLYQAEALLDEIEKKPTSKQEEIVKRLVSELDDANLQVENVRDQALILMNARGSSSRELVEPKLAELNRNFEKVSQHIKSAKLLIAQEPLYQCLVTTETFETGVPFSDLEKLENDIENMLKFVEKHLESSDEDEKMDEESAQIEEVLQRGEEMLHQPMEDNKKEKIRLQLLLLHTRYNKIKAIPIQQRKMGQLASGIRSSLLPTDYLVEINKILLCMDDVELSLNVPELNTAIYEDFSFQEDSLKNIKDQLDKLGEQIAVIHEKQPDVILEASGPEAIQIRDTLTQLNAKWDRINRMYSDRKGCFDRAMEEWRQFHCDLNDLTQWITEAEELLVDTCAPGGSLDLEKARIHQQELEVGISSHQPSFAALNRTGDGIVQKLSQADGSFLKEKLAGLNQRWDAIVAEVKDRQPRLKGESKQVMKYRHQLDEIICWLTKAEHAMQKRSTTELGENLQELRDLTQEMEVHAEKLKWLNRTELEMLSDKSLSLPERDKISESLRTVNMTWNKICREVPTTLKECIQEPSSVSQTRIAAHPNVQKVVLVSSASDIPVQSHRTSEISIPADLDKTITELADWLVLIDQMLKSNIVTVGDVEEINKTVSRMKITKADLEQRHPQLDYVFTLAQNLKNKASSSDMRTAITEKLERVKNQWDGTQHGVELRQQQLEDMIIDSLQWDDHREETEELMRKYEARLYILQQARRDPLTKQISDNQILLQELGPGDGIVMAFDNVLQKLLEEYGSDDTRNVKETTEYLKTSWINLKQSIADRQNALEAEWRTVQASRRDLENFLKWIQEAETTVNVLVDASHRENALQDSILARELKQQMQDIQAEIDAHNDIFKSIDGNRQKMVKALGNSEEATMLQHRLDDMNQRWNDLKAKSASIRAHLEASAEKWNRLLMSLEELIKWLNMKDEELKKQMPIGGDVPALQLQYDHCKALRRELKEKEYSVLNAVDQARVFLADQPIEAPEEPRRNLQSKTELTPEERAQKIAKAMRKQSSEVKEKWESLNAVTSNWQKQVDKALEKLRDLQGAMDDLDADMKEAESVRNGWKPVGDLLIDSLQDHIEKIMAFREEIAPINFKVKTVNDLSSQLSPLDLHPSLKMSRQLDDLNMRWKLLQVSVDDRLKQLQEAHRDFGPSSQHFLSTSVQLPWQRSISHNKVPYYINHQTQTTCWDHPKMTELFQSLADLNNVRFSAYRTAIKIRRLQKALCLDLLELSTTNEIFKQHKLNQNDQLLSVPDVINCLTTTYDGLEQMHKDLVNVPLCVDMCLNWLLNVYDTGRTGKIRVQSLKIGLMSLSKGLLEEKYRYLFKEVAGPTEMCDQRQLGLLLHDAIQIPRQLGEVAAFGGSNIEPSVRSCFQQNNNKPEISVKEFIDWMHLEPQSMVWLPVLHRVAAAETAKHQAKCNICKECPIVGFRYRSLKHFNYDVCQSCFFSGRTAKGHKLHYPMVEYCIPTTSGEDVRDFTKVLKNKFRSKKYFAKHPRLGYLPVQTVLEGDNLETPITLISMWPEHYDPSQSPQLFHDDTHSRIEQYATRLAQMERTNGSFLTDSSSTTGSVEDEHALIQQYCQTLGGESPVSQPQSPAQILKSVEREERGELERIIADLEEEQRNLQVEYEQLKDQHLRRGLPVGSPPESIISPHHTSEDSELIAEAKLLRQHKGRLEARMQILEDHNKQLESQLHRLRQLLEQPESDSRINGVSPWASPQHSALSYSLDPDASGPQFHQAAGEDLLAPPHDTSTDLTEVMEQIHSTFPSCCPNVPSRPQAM
Sequence of UniProt Q6EMK4 (Q6EMK4 whole entry, looked up): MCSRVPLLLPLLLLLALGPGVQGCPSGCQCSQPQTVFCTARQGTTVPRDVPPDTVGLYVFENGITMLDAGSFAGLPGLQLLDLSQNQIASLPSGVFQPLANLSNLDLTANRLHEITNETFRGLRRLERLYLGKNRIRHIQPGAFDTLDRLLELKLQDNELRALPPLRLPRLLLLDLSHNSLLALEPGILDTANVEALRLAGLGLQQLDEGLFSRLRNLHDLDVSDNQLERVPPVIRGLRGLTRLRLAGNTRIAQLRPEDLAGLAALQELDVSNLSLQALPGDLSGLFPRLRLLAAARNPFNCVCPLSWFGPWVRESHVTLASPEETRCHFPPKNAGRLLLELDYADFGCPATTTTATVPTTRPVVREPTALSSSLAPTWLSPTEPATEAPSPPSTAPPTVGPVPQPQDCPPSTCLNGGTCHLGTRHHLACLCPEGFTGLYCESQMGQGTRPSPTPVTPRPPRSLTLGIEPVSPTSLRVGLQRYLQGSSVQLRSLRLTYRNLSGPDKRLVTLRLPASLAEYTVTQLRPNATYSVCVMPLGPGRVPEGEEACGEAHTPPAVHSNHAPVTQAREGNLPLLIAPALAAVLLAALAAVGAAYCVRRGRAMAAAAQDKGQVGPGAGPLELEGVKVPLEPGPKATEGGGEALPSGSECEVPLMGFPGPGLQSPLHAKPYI

Regarding ZSCAN26 (UniProt Q16670), the log2 fold change in [1] was 0.007.

As for ZYG11A (UniProt Q6WRX3), the log2 fold change is -0.125 in the experiment with erlotinib; -0.059 in [2]; -0.061 in experiment [3]; -0.04 in experiment [4]; -0.004 with IRAK-1-4 Inhibitor I; 0.228 with ibrutinib. In addition, the log2 fold change in [5] was 0.063; with ralimetinib it was 0.082; in experiment [6], -0.087; in experiment [7] it was -0.159; in experiment [8] it was 0.046; in experiment [9], 0.052. Besides, the log2 fold change in experiment [10] was -0.315.

In the case of WIPI2 isoform 6 (UniProt Q9Y4P8), the results for the log2 fold change (in [3]; in the experiment with ibrutinib) were 0.079 and -0.021, respectively.

Take UTRN isoform 2 (UniProt P46939): the log2 fold change with erlotinib is -0.222; in experiment [2], 0.247; in experiment [3], -0.072; in experiment [11] it was 0.135; in experiment [12] it was 0.171; with ibrutinib it was -0.03. The log2 fold change in experiment [7] was -0.012.

Consider VASN (UniProt Q6EMK4), for which the log2 fold change with erlotinib was -0.644 (active); in experiment [2], 0.071; in experiment [4], -0.191; in experiment [11] it was -0.277; in experiment [12] it was -0.01; with IRAK-1-4 Inhibitor I it was 0.222. The log2 fold change was 0.332 in the experiment with ralimetinib; 0.172 in [6]; -0.004 in [7]; -0.255 in experiment [13]; -0.295 in experiment [9].

ZFYVE19 isoform 3 (UniProt Q96K21): the log2 fold change was 0.038 in experiment [3], 0.085 with ibrutinib, -0.084 in [5] and 0.047 in experiment [10].

The record behind these values is the supplement of paper PMC10849652.
